Experimental findings from PubChem BioAssay (NCI) are described below.

Each structure is given as a SMILES string. This is part of a sample that, as a whole, favours compounds with a hit. Of some 83,000 tested, about 20% had one in any assay.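 For each line, cells grew in 96-well plates with the test compound present at a single concentration for 48 hours.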 A number with no mark means an inactive call. Calls of active or inactive are those of the source. The calls were made as follows: active = growth percent below 10; inactive = the rest.

What all share (assay): NCI-60 one-dose screen, 48 h (100 = growth as untreated, 0 = no growth, -100 = all killed)
Holding throughout (conditions): 10 µM

Assay [1] deals with HCT-15 colon.
Assay [2] has as its system HT29 colon.
Assay [3] has as its system SNB-75 CNS.
For assay [4], the system named is SNB-19 CNS.
Assay [5] has as its system U251 CNS.
Assay [6] relates to PC-3 prostate.
The test system of assay [7] is SK-MEL-5 melanoma.
Assay [8] deals with UACC-62 melanoma.
The test system of assay [9] is LOX IMVI melanoma.
The subject of assay [10] is SK-MEL-28 melanoma.
Assay [11] relates to SK-MEL-2 melanoma.
Assay [12] concerns EKVX NSCLC.
Assay [13] relates to SN12C renal.
In assay [14] the test system is UO-31 renal.
Assay [15] concerns TK-10 renal.
Assay [16] has as its system ACHN renal.
Assay [17] relates to CAKI-1 renal.
Assay [18] deals with A498 renal.
In assay [19] the test system is CCRF-CEM leukemia.
Assay [20] deals with MOLT-4 leukemia.

For the compound `CN1CCN(Cc2ccc(C(=O)Nc3cccc(Nc4ccc5c(O)cccc5n4)c3)cc2C(F)(F)F)CC1`, the growth is -25.4% (active) in assay [1]; -50.8% (active) in assay [2]; 33.1% in assay [3]; -64.3% (active) in assay [4]; -35.3% (active) in assay [5]; 10.8% in [6]. Further, the growth in assay [7] is -100% (active); in assay [8], -79.9% (active); in assay [9], -100% (active); in assay [10], -95% (active); in [11] it was -75.9% (active); in assay [12] it was -45.6% (active). The growth was 1.56% (active) in [13]; -20.2% (active) in assay [14]; -21% (active) in [15]; -23.4% (active) in assay [16]; -38.3% (active) in assay [17]; -33.2% (active) in [18]. The growth in assay [19] was 5.12% (active); in assay [20], -2.84% (active).

Regarding `Cc1ccc(CSc2nc(Cl)c(C#N)c(-c3ccc(F)cc3)n2)cc1`, the growth in assay [1] was 54.4%; in [2] it was 38.4%; in [3], 126%; in [4] it was 89.3%; in [5] it was 68.8%; in [6], 42.6%. The growth is 77.6% in assay [7]; 77.2% in assay [8]; 85.8% in assay [9]; 93.9% in [10]; 92.1% in assay [11]; 79.6% in [12]. In addition, the growth in assay [13] was 70.2%; in assay [14] it was 67.9%; in assay [15] it was 91.7%; in assay [16], 85.4%; in [17], 67.1%; in [18], 91.6%. Besides, the growth is 67.7% in assay [19] and 61.9% in assay [20].

Turning to `CCOP(=O)(OCC)O[C@H]1CCC(=O)[C@@H]2[C@H]1[C@H]1C[C@@H]3[C@@]4(C)CCCC(C)(C(=O)OC)[C@@H]4CC[C@@]23C=C1C(C)C` (stereo not given in full), the growth in [1] is 49.8%; in assay [2], 42.5%; in assay [3] it was 100%; in assay [4], 68.1%; in [5], 42.1%; in assay [6] it was 23.5%. In addition, the growth in [7] was 18.1%; in [8] it was 46.1%; in assay [9], 62.4%; in [10] it was 72.7%; in assay [11], 71.3%; in [12], 41.5%. Moreover, the growth is 65.4% in [13]; 53.5% in assay [14]; 83.2% in assay [15]; 65.2% in assay [16]; 63.2% in assay [17]; 91.1% in assay [18]. In addition, the growth in assay [19] is 55.1%; in assay [20], 30%.

Turning to `O=C1Nc2cc(-c3ccc(NC(=O)c4cccc([N+](=O)[O-])c4)cc3)ccc2/C1=C/c1ccc[nH]1`, the growth in assay [1] was 55.3%; in assay [2], 102%; in assay [3] it was 223%; in [4] it was 94.5%; in assay [5], 99.3%; in assay [6] it was 66.2%. For the same compound, the growth was 104% in assay [7]; 63.7% in assay [8]; 86.9% in [9]; 97.1% in [10]; 51.4% in [11]; 66.5% in assay [12]. In addition, the growth in [13] is 101%; in [14], 67.2%; in assay [15], 108%; in [16], 59.6%; in assay [17], 97.8%; in [18] it was 149%. Also, the figures for the growth in assay [19] and in [20] were 91.2% and 73.8%, respectively.

`Cc1cc(=O)oc2cc(OCCCCOc3ccc(/C=C/C(=O)Nc4ccccc4[N+](=O)[O-])cc3)ccc12`: the growth in [1] is 104%; in assay [2] it was 117%; in assay [3], 103%; in [4], 97.8%; in assay [5], 106%; in assay [6], 109%. The growth in [7] was 102%; in assay [8], 94.9%; in [9], 107%; in assay [10] it was 103%; in assay [11] it was 117%; in [12] it was 105%. Further, the growth was 100% in assay [13]; 90.6% in assay [14]; 104% in [15]; 108% in assay [16]; 100% in assay [17]; 127% in assay [18]. In addition, the values for the growth in assay [19] and in assay [20] were 99.8% and 108%, respectively.

On to `COc1cc(/C=C/C(=O)c2ccc(NC(=O)CN3C(=O)NC(C)(c4ccccc4)C3=O)cc2)cc(OC)c1OC` (stereo not given), for which the growth in assay [1] was 11.8%; in assay [2], -2.37% (active); in assay [3], 83.8%; in assay [4], 42.6%; in [5] it was -15.7% (active); in assay [6] it was 31.9%. For the same compound, the growth in assay [7] was 44.7%; in assay [8] it was 41.6%; in [9], -46.1% (active); in assay [10], 49.8%; in [11] it was 86%; in assay [12], 73.2%. For the same compound, the growth in [13] is 10.7%; in assay [14], 73.9%; in [15], 98.6%; in assay [16], 56%; in [17], 75.3%; in [18] it was 132%. In addition, the growth in assay [19] is 7.14% (active); in assay [20], 1.84% (active).

With `Cc1noc2c(Cc3ccc([N+](=O)[O-])cc3)nn(CC(=O)N/N=C/c3ccc(Cl)cc3)c(=O)c12`, the growth in assay [1] was 80.5%; in assay [2], 62.3%; in assay [3], 44.9%; in [4] it was 42.2%; in assay [5] it was 12.7%; in assay [6], 59.5%. The growth was 88.4% in [7]; 65.3% in [8]; 40.7% in assay [9]; 69.9% in assay [10]; 90.5% in [11]; 79.8% in assay [12]. In addition, the growth in assay [13] was 54%; in assay [14] it was 40.8%; in assay [15], 71.9%; in assay [16], 19.4%; in [17], 52.3%; in assay [18], 80.1%. The growth in assay [19] was 95.6%; in assay [20], 97.8%.

Consider `CC(=O)Nc1ccc(-c2cn(-c3cccc(C(=O)Nc4ccc(F)c(C(F)(F)F)c4)c3)nn2)cn1`, for which the growth was 20.7% in assay [1]; 6.65% (active) in assay [2]; 119% in [3]; 43.8% in assay [4]; -47.8% (active) in assay [5]; 43.1% in assay [6]. For the same compound, the growth in assay [7] was 86.1%; in assay [8] it was 55.9%; in [9] it was 8.57% (active); in assay [10] it was 60.3%; in assay [11], 88.9%; in assay [12], 79.9%. For the same compound, the growth in assay [13] is 13.4%; in [14], 123%; in [15], 109%; in assay [16] it was 56.4%; in assay [17], 74.1%; in [18], 114%. Further, the figures for the growth in [19] and in assay [20] were 53.9% and 36.9%, respectively.
